PTK2B oligo ant: antagonists of Pyk2 self-association, primary screen, Q293 cells, FERM NanoBiT luminescence, HTS; stronger effect = lower value; 0.83% of 99,000 active; z-score (the deposit names both 25 µM and 10 µM);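 active = Z-score of -3 or lower, scaled per plate to the spread of control and sample wells; inactive = z-score above -3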;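 also: negative z-score means lost luminescence so less FERM oligomerization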
NFkB transloc pot: enhancers of NFkB p65 translocation in HUVEC – imaging, IL-1B stimulus, high-content imaging, primary screen. HUVEC IL-1B NFkB p65 nuclear translocation imaging. activation, % at 2 µM. 0.3% of 94,000 active;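 active = activation above 40%, about the mean plus 3 SD, also judged a hit on visual image review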;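 also: percent activation is computed from the nuclear over cytoplasmic p65 intensity ratio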
Phagocyt inh: inhibitors of macrophage phagocytosis, primary screen, imaging, J774A.1 cells, IgG beads; inhibition, % at 5 µM; 0.07% of 110,000 active; J774A.1 macrophage IgG-bead phagocytosis;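 active = inhibition above the mean of the plate negative controls plus 5 SD, cut at about 13% in these data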;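 also: phagocytic index as fraction of beads internalized from green versus red external bead signal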
HUVEC tox IL1B: cytotoxicity in IL-1B stimulated HUVEC, primary screen, cytotoxicity control for IL-1B NFkB translocation project, imaging, Hoechst nuclear count, IL-1B stimulus; HUVEC cell count loss; cell count reduction, % at 2 µM; 0.41% of 94,000 active;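 active = cell count reduction more than 3 SD above the screen-wide mean, cut at about 70% in these data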
IL1B NFkB inh: inhibitors of IL-1B driven NFkB p65 nuclear import, primary screen, imaging, HUVEC, IL-1B stimulus, high-content imaging. HUVEC IL-1B NFkB p65 nuclear translocation imaging. 0.43% of 94,000 active. inhibition, % at 2 µM;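 active = inhibition above about 30% together with a positive call from visual inspection of the well image, limit read from the data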;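 also: nuclear over cytoplasmic p65 intensity ratio measured by imaging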
Large screens that a line does not name were inactive; [ ] = remark or other dose. Sampled rows, rich in hits. Any-hit rate of the full collection: about 1.4%.

COc1ccc(C2C(C(C)=O)=C(C)N=c3s/c(=C\c4ccc5c(c4)OCO5)c(=O)n32)c(OC)c1 (stereo not drawn)	HUVEC tox IL1B 94 (no result: Phagocyt inh)
O=C1C2C3C=CC(C3)C2C(=O)N1c1ncn[nH]1 (stereo not drawn)	none
CSc1ncc(Cl)c(C(=O)C(C#N)c2nc3c(C)cc(C)cc3c(=O)[nH]2)n1 (stereo not drawn)	PTK2B oligo ant -3 (no result: NFkB transloc pot, Phagocyt inh, HUVEC tox IL1B, IL1B NFkB inh)
CC1CCN(c2c(NCc3ccc(C(=O)N4CCc5ccccc54)cc3)c(=O)c2=O)CC1	NFkB transloc pot 118 (no result: PTK2B oligo ant, Phagocyt inh)
CCOc1ccc(C(=O)CCc2nc3ccccc3s2)cc1	PTK2B oligo ant -3.3 (no result: Phagocyt inh)
S=c1[nH]nc(-c2cc(-c3ccco3)[nH]n2)n1-c1ccccc1Cl	none (no result: NFkB transloc pot, HUVEC tox IL1B, IL1B NFkB inh)
COc1ccc(-c2nnc3n2N=C(c2ccccc2)CS3)cc1OC	none (no result: PTK2B oligo ant, NFkB transloc pot, HUVEC tox IL1B, IL1B NFkB inh)
Cc1cc(C)c(C#N)c(SCc2ccccc2)n1	HUVEC tox IL1B 91 (no result: Phagocyt inh)
O=C1C=C(NCc2ccco2)CC(c2ccc(Cl)cc2)C1 (stereo not drawn)	HUVEC tox IL1B 86.3
COc1ccc(OCCNC(=O)c2cccc(Oc3ccc(C(F)(F)F)cc3[N+](=O)[O-])c2)cc1	none (no result: PTK2B oligo ant, NFkB transloc pot, HUVEC tox IL1B, IL1B NFkB inh)
CCCS(=O)(=O)N1CCC(C(=O)NC2CCCC(C)C2C)CC1 (stereo not drawn)	NFkB transloc pot 45.9
Cc1nc2ccc(NC(=O)c3cc(S(=O)(=O)N4CCOCC4)ccc3C)cc2s1	none
Clc1cccc(-c2nc(NCc3cccnc3)c3ccccc3n2)c1	PTK2B oligo ant -3.67
CC(=O)Nc1nc2nc(-c3ccccc3)cc(-c3ccccc3)n2n1	none
CCOc1ccc(N(CC(=O)NCc2ccccc2)S(=O)(=O)c2c(C)noc2C)cc1	none (no result: PTK2B oligo ant)
Cc1cccc(N(C(=O)c2sc(C)nc2C)C(C(=O)NCc2ccco2)c2ccccc2)c1 (stereo not drawn)	NFkB transloc pot 47
Cc1ccc(Nc2nnc(SCC(=O)Nc3ccc(S(=O)(=O)N4CCOCC4)cc3)s2)cc1	HUVEC tox IL1B 83.7, IL1B NFkB inh 34.2
COc1ccc(C2CC(c3ccccc3)=NN2C(=O)COC(=O)c2cc(S(=O)(=O)N3CCOCC3)ccc2Cl)cc1 (stereo not drawn)	none (no result: PTK2B oligo ant, NFkB transloc pot, HUVEC tox IL1B, IL1B NFkB inh)
O=C(Nc1ccccc1Oc1ccccc1)c1cccc([N+](=O)[O-])c1	none
O=C(NC1CC1)c1cccc(Nc2ccc(-c3ccc4c(c3)OCCO4)nn2)c1	PTK2B oligo ant -3.35 (no result: Phagocyt inh)
CCCc1cc2c(c(NC(C)=O)n1)c(=O)oc1ccccc12	HUVEC tox IL1B 78 (no result: Phagocyt inh)
CCOC(=O)c1c(NC(=O)COC)sc(C(C)=O)c1C	none
COCCNC(=O)Cc1ccc(Br)cc1	none (no result: NFkB transloc pot, HUVEC tox IL1B, IL1B NFkB inh)
COc1ccc(S(=O)(=O)N2CCCC(C(=O)NC3CCCCC3)C2)cc1 (stereo not drawn)	none
Cc1sc2ncn(CCn3cnc4sc(C)c(C)c4c3=O)c(=O)c2c1C	IL1B NFkB inh 57
CC(=O)Nc1nc(C)c(C(C)=O)s1	none
COCCN1C(=O)c2ccccc2C(C(=O)Nc2ccc3c(c2)OCCO3)C1c1ccc(F)cc1 (stereo not drawn)	PTK2B oligo ant -3.36 (no result: Phagocyt inh)
CCOc1ccc(OCC)c(NC(=O)c2ccc(CNc3c(N4CCOCC4)c(=O)c3=O)cc2)c1	NFkB transloc pot 70
COCCSc1nc2sc3c(c2c(=O)n1-c1ccccc1)CCN(C)C3	none
CCc1ccc(CNC(=O)C2CCC(=O)N2C2CCCCC2)cc1 (stereo not drawn)	none
CSc1nc(N(C)NC(=O)c2ccc(Cl)cc2)c2ccccc2n1	IL1B NFkB inh 34.1
CCOC(=O)c1[nH]c2cc(OC)c(OC)cc2c1NC(=O)C(C)N1CCN(Cc2ccccc2)CC1 (stereo not drawn)	IL1B NFkB inh 31.7
Cc1ccccc1/C(N)=N/OC(=O)c1cccs1	none (no result: PTK2B oligo ant, NFkB transloc pot, HUVEC tox IL1B, IL1B NFkB inh)
Cc1cc(NC(=O)CC(C)(C)C)nc2c1c(=O)oc1ccccc12	none (no result: Phagocyt inh)
CCc1cccc(CC)c1-n1c(SCn2nnc3ccccc3c2=O)nnc1-c1cccnc1	none
CC(=O)Nc1ccccc1-c1nc2ccc(C(=O)N3CCN(c4ccccc4)CC3)cc2[nH]c1=O	IL1B NFkB inh 38 (no result: PTK2B oligo ant)
Cc1cc(-c2nnc3n2N=C(c2ccc(-c4ccccc4)cc2)CS3)n[nH]1	PTK2B oligo ant -3.4
CCc1c(C)nc2c(C#N)c(C)[nH]n2c1=O	none (no result: Phagocyt inh)
COc1cc2c(cc1NC(=O)CN(C)Cc1nc3ccccc3c(=O)[nH]1)oc1ccccc12	PTK2B oligo ant -3.36 (no result: NFkB transloc pot, HUVEC tox IL1B, IL1B NFkB inh)
C=CCNC(=S)N1CCN(CCN=CC2=C(O)CC(c3ccco3)CC2=O)CC1 (stereo not drawn)	HUVEC tox IL1B 93.3, IL1B NFkB inh 53.7
CCOC(=O)c1c(C)n(CCNC(C)=O)c2ccc(O)cc12	none
N#Cc1ccccc1Sc1ccccc1C(=O)OCc1nnc(-c2ccccc2)o1	PTK2B oligo ant -3.7
Cn1c(COc2ccc3ccccc3c2)nnc1SCC(=O)OC1CCCCC1	NFkB transloc pot 41 (no result: Phagocyt inh)
O=C1C=C(Nc2ccc(Cl)cc2)CC(c2ccc(Cl)cc2)C1 (stereo not drawn)	none (no result: Phagocyt inh)
CCOC(=O)c1c2c(n(C)c1C)C(=O)C(=O)c1ccc(Br)cc1-2	PTK2B oligo ant -3.5 (no result: Phagocyt inh)
Cc1ccc2nc(C3CCCN(C(=S)Nc4cccc(C)c4C)C3)[nH]c2c1 (stereo not drawn)	none (no result: Phagocyt inh)
C=CCc1cc(Cl)ccc1OCCN(C)C	HUVEC tox IL1B 85
Cc1cccc(-c2cc3nc4c(c(N5CCCC(O)C5)n3n2)CCC4)c1 (stereo not drawn)	none
CCN(CCC(=O)Nc1ccc(Br)c(C)c1)Cc1ccccc1	IL1B NFkB inh 50.0
CCOC(=O)c1c(C)n(CC(O)c2ccccc2)c2ccc(O)cc12 (stereo not drawn)	PTK2B oligo ant -3.05
COC(=O)C(C)N(C(=O)c1cccc2ccccc12)c1c(C)cccc1C (stereo not drawn)	none
CC(C)(C)NC(=O)C(c1cccs1)N(CC1CCCO1)C(=O)Cn1nnc(-c2cccs2)n1 (stereo not drawn)	NFkB transloc pot 48
Fc1ccc(C(c2nnnn2Cc2cccs2)N2CCN(c3ccccc3)CC2)cc1 (stereo not drawn)	PTK2B oligo ant -3.54 (no result: Phagocyt inh)
N#Cc1cc2c(nc1SCC1COc3ccccc3O1)CCC2 (stereo not drawn)	none
OC1CCCN(c2c3c(nc4cc(-c5cccc(Cl)c5)nn24)CCC3)C1 (stereo not drawn)	PTK2B oligo ant -3.2 (no result: Phagocyt inh)
CCOC(=O)NC(NC(=S)Nc1ccc(OCC)cc1)C(Cl)(Cl)Cl (stereo not drawn)	Phagocyt inh 28.7[artifact] (no result: PTK2B oligo ant, NFkB transloc pot, HUVEC tox IL1B, IL1B NFkB inh)
O=S(=O)(Nc1ccc(-c2nc3ccccc3o2)cc1)c1ccccc1	PTK2B oligo ant -3.5
O=C(NCC1CCCO1)C(c1cccs1)N(Cc1cccs1)C(=O)Cn1nnc(-c2cccs2)n1 (stereo not drawn)	none (no result: Phagocyt inh)
COc1cc2c(cc1NC(=O)CSc1nc3ccccc3[nH]1)oc1ccccc12	none
O=C(CSc1nnc(-c2ccccc2)o1)OCc1ccccc1	NFkB transloc pot 69.2 (no result: Phagocyt inh)
CCOC(=O)CSc1nc(C2CC2)cc(-c2ccc(F)cc2)c1C#N	PTK2B oligo ant -3.3
Cc1noc(C)c1COC(=O)c1ccccc1Sc1ccccc1C#N	none
